{"source": "PubChem BioAssay AID504577", "about": "(NMMLSC, 2011)", "note": "Among all 350,000 compounds or so, about 1,300 (0.37%) were called active. The sample holds actives, similar compounds and a random draw of the others, so the mix is not that of the screen. Cut-off read from the data, not from the text of the source: active = response mostly above about 7.3% (no sharp cut-off); inactive = mostly below about 5.4%."}
{"test": "yeast vacuolar ATPase proton transport modulators – pHLuorin cytosolic pH fluorescence, primary screen (AID 504577)", "conditions": "S. cerevisiae, at 10 µM, hits give high values"}
{"smiles": "COc1ccc(NS(=O)(=O)c2ccc(F)cc2F)cn1", "response": "-2.01% (inactive)"}
{"smiles": "CCOc1nc(OCC)nc(-n2cc(-c3ccccc3)nn2)n1", "response": "0.96% (inactive)"}
{"smiles": "O=C1Oc2ccccc2C(=O)/C1=C/c1ccccc1O", "response": "15.2% (active)"}
{"smiles": "Cn1c(N)c(C(=O)COC(=O)C23CC4CC(CC(C4)C2)C3)c(=O)n(C)c1=O", "response": "-2.17% (inactive)"}
{"smiles": "CNC(=O)c1csc(-c2ccccc2)n1", "response": "-0.68% (inactive)"}
{"smiles": "Cc1csc(NC(=O)c2ccc(-c3ccc(Cl)cc3Cl)o2)n1", "response": "-2.59% (inactive)"}
{"smiles": "CCCC[C@@H]1CN=C(N)N1CCCC", "response": "-0.58% (inactive)"}
{"smiles": "CNC(=O)c1csc(Cc2c(Cl)sc3ccc(Cl)cc23)n1", "response": "12.4% (active)"}
{"smiles": "C/C(=C/C(=O)N1CCN(C)CC1)C(=O)O", "response": "-2.99% (inactive)"}
{"smiles": "CCN(CC)C(=O)C1=C(C)N(Cc2ccc(OC)cc2)C(=O)C(CC(=O)NCCCCc2ccccc2)C1", "note": "(centres undefined)", "response": "2.59% (inactive)"}
{"smiles": "COc1ccc(N2CCN(C(=O)CCNC(=O)c3ccc(Br)cc3)CC2)cc1", "response": "-3.69% (inactive)"}
{"smiles": "Cc1cc(CO)nn1-c1ccc([N+](=O)[O-])cc1", "response": "15.4% (active)"}
{"smiles": "COC(=O)c1c(-c2ccc(C)cc2)csc1N", "response": "6.85% (active)"}
{"smiles": "COc1cc(NC(=O)CSc2nnc3ccc(-c4ccncc4)nn23)cc(OC)c1", "response": "-1.89% (inactive)"}
{"smiles": "COc1ccccc1CNC(=O)COC(=O)c1sc(C)nc1C", "response": "9.53% (active)"}
{"smiles": "N/C(=N\\OC(=O)c1ccc([N+](=O)[O-])cc1)c1ccccn1", "response": "-2.74% (inactive)"}
{"smiles": "C/C(N)=C(/C#N)C(=O)COC(=O)c1cc(-c2ccc(C)cc2)nc2ccccc12", "response": "2.77% (inactive)"}
{"smiles": "Cc1ccc(NC(=O)CSc2sc3c(O)cc(=O)[nH]c3c2C#N)cc1C", "response": "2.04% (inactive)"}
{"smiles": "Cc1cccc(C(=O)Nc2ccc3c(c2)C(=O)N(CC(C)C)C3=O)c1", "response": "-0.72% (inactive)"}
{"smiles": "COc1ccc2nc(N3C(=O)C(O)=C(C(=O)c4ccco4)C3c3ccco3)sc2c1", "note": "(centres undefined)", "response": "-1.37% (inactive)"}
{"smiles": "Cc1ccc(NC(=O)NC(=O)c2ccccc2)cc1F", "response": "-0.67% (inactive)"}
{"smiles": "CCCc1cc(=O)oc2cc(OCC(=O)Nc3ccc(CN4CCOCC4)cc3)c(Cl)cc12", "response": "-2.48% (inactive)"}
{"smiles": "COc1cc(C2c3cc4c(cc3C(O)C3COC(=O)C23)OCO4)cc(OC)c1OC", "note": "(centres undefined)", "response": "1.36% (inactive)"}
{"smiles": "Nc1c(-c2cccc(Cl)c2)cnn1-c1cccc([N+](=O)[O-])c1", "response": "0.43% (inactive)"}
{"smiles": "Cc1nnsc1C(=O)N/N=C/c1cccc(C(F)(F)F)c1", "response": "3.26% (inactive)"}
{"smiles": "COCCNc1nc2nonc2nc1N(C)Cc1ccc(C)cc1", "response": "-1.45% (inactive)"}
{"smiles": "COc1ccc(NC(=O)CSc2ncnc3[nH]ncc23)cc1", "response": "8.67% (inactive)"}
{"smiles": "O=C(COc1cc2oc(=O)c3c(c2cc1Cl)CCC3)NCCCN1CCOCC1", "response": "9.9% (active)"}
{"smiles": "COc1ccc2nc(N3CCN(C(=O)c4ccc([N+](=O)[O-])o4)CC3)sc2c1", "response": "27.1% (active)"}
{"smiles": "O=C1OCC2=C1C(c1ccccc1)CC(=O)N2c1cccc(F)c1", "note": "(centres undefined)", "response": "18.5% (active)"}
{"smiles": "O=C1NC(c2ccc(-c3ccccc3[N+](=O)[O-])o2)C(C(=O)c2ccc(Cl)cc2)C(O)(C(F)(F)F)N1", "note": "(centres undefined)", "response": "-0.4% (inactive)"}
{"smiles": "COC(=O)c1c(NC(=O)COc2ccc(Cl)cc2Cl)sc2c1CC(C)(C)NC2(C)C", "response": "4.61% (inactive)"}
{"smiles": "OC(COc1ccccc1)CN1CCN(c2cccc(Cl)c2)CC1", "note": "(centres undefined)", "response": "-2.02% (inactive)"}
{"smiles": "O=C(O)c1ccc(-n2cccc2)cc1O", "response": "-0.56% (inactive)"}
{"smiles": "COCCN1C2=C(COC(C)(C)C2)C(=S)NC1c1ccccc1", "note": "(centres undefined)", "response": "1.2% (inactive)"}
{"smiles": "Cc1cc(=O)[nH]c(SCC(N)=O)c1C#N", "response": "23.4% (active)"}
{"smiles": "C#CCOc1ccccc1/C=C1/C(=O)ON=C1C", "response": "3.98% (inactive)"}
{"smiles": "Cc1c(Cl)cccc1NC(=O)[C@@]1(CC(=O)O)CC(/C=C/c2ccccc2)=NO1", "response": "-1.98% (inactive)"}
{"smiles": "CSc1sc(C)cc1C1C(C#N)=C(N)N(c2cccnc2)C2=C1C(=O)CCC2", "note": "(centres undefined)", "response": "-0.16% (inactive)"}
{"smiles": "CC1=C/C(=N\\OS(=O)(=O)c2ccccc2)C=CC1=O", "response": "32.8% (active)"}
{"smiles": "CCN(CC)CCN(C(=O)c1cccc([N+](=O)[O-])c1)c1nc2ccc(OC)cc2s1", "response": "-1.21% (inactive)"}
{"smiles": "Cc1nn(-c2ccccc2)c(Cl)c1/C=N/NC(=O)c1nn(C)cc1[N+](=O)[O-]", "response": "-3.82% (inactive)"}
{"smiles": "CCSCc1nc(N)nc(NCCc2ccccc2)n1", "response": "-0.9% (inactive)"}
{"smiles": "OC(COc1cccc2ccccc12)CN1CCN(c2ccccn2)CC1", "note": "(centres undefined)", "response": "16.7% (active)"}
{"smiles": "O=C(c1ccc(Cn2cc([N+](=O)[O-])cn2)o1)N1CCCC1", "response": "-2.73% (inactive)"}
{"smiles": "COc1ccc(OC)c(CNC(=O)CCc2nc(-c3cccs3)no2)c1", "response": "-0.51% (inactive)"}
{"smiles": "CC(=O)c1cccc(NC(=O)C2CCN(C(=O)c3ccccc3Cl)CC2)c1", "response": "-3.34% (inactive)"}
{"smiles": "Cc1nc2ccccc2c(=O)n1-c1ccc(NS(=O)(=O)c2ccc(F)cc2F)cc1", "response": "15.7% (active)"}
{"smiles": "CCC(C)NC(=O)c1ccc(NC(=O)CC2SC(N3CCCCC3)=NC2=O)cc1", "note": "(centres undefined)", "response": "1.4% (inactive)"}
{"smiles": "CCOc1ccc(CCNC(=O)Nc2ccccc2)cc1OCC", "response": "-3.89% (inactive)"}
{"smiles": "COCCN(Cc1ccccc1)C(=O)Cc1ccc(S(=O)(=O)N2CCOCC2)s1", "response": "0.76% (inactive)"}
{"smiles": "Cc1sc2ncnc(N3CCC(C(=O)Nc4nc5ccc(Cl)cc5s4)CC3)c2c1C", "response": "0.27% (inactive)"}
{"smiles": "COc1cccc(N2CCN(C(=O)Nc3ccc4c(c3)NC(=O)CO4)CC2)c1", "response": "0.53% (inactive)"}
{"smiles": "COc1ccc(S(=O)(=O)N2CCC(C(=O)OCC(=O)c3ccccc3)CC2)cc1[N+](=O)[O-]", "response": "-4.5% (inactive)"}
{"smiles": "O=C(OCCN1C(=O)c2ccccc2C1=O)Oc1ccccc1", "response": "-2.47% (inactive)"}
{"smiles": "CN1CCNC(=O)C1CC(=O)NCCC1=CCCCC1", "note": "(centres undefined)", "response": "1.15% (inactive)"}
{"smiles": "COC(=O)c1ccc(/C=C2/C(=O)Oc3ccccc32)cc1", "response": "-0.46% (inactive)"}
{"smiles": "Cc1nn(Cc2ccccc2)c(C)c1NS(=O)(=O)c1ccccc1", "response": "1.59% (inactive)"}
{"smiles": "Cc1ccc(S(=O)(=O)N2CCN(Cc3cccc(C)c3O)CC2)cc1", "response": "7.86% (inactive)"}
